The campaign covered roughly 310,000 compounds. About 1,900 (0.61%) were called active. Roughly 8% stayed inconclusive and do not appear here. No cut-off for these calls is given here. The entries come from a sample that favours actives as a whole.

The test in a line: qHTS for Stage-Specific Inhibitors of Vaccinia Orthopoxvirus: mCherry Reporter Primary qHTS. It is filed as functional. Particulars: read-out: Potency.
As for `CN(C)C(=O)CCc1ccc2c3c([nH]c2c1)[C@]1(C)[C@@H](C(=O)N2CCCCC2)C[C@H](CC(=O)NCCN2CCOCC2)C(=O)N1CC3`, the AC50 is 316 µM (active).
Consider `C[C@H]1O[C@@H](O[C@H]2[C@@H](O)C[C@H](O[C@H]3[C@@H](O)C[C@H](O[C@H]4CC[C@@]5(C)[C@H](CC[C@@H]6[C@@H]5CC[C@]5(C)[C@@H](C7=CC(=O)OC7)[C@@H](O)C[C@]65O)C4)O[C@@H]3C)O[C@@H]2C)C[C@H](O)[C@@H]1O` [GITOXIN], for which the AC50 is 355 µM (active).
With `Cc1cccc2c1N(CCCCI)C=S2C` (stereo not drawn), the AC50 was 4.47 µM (active).

For the origin of these results see ChEMBL document CHEMBL1201862, “PubChem BioAssay data set” (2004).
